Compound activity as filed in PubChem BioAssay.
Rows were chosen to be rich in hits. Some 19% of all compounds tested hit in one or more screens of this group.
S-ASM inh – blocks human secretory acid sphingomyelinase; placental ASM, HMU-PC fluorogenic substrate, 60 min; Potency, µM (highest dose often 57.5 µM), actives largely listed as inhibitors; 340,000 tested, 0.006% active; AID 504937
Target sequence (P17405 47-631 limits assumed): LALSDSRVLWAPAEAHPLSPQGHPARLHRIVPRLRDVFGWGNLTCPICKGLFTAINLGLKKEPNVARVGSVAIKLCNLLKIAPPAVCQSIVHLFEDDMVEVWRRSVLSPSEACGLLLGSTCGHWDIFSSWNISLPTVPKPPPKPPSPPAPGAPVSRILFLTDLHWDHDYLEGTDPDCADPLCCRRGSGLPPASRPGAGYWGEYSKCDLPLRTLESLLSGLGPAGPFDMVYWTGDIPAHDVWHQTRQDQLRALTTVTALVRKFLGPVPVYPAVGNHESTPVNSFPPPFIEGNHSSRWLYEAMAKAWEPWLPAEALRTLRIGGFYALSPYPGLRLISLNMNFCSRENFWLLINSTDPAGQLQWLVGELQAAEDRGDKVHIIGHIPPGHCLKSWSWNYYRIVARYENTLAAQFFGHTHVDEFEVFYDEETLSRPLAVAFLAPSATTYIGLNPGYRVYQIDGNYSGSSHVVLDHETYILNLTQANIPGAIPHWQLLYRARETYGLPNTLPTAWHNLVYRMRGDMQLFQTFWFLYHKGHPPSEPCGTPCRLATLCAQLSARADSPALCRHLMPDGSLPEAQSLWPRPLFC
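Human placenta-derived ASM enzyme was preincubated with compound for 10 minutes at room temperature, then given fluorogenic substrate HMU-PC0 (9 uM final) for 60 minutes at 37 °C; a pH 10 stop preceded fluorescence reading at Ex 386/Em 447 nm.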
TGFb inhibitor – inhibitors of TGF-b signaling; Potency, µM (titrated, usually from 46.1 µM), actives largely listed as inhibitors; HepG2 CAGA-GFP TGF-b/SMAD3 reporter, GFP fluorescence, 18 h; TGF-beta stimulated, 500 pg/mL final; 410,000 tested, 1.2% active; also: nearly all actives have a fitted effect of over 65% in size
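HEPG2 CAGA-GFP cells (1000/well, DMEM with 1% FBS) were pre-incubated 2 h at 37 degrees C, given compound by pin tool, then stimulated with TGF-beta at 500 pg/mL final for 18 h before per-cell GFP fluorescence imaging.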
HepG2 tox – HepG2 cytotoxicity, counter-screen for TGF-b inhibitors; HepG2 CAGA-GFP viability, ATP luminescence, 18 h; Potency, µM (doses to about 46.1 µM), hits mostly cytotoxic; 410,000 tested, 0.76% active; AID 588856
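HepG2 CAGA-GFP cells (1000/well, DMEM with 1% FBS) received compound, then TGF-beta at 500 pg/mL final, and were incubated 18 hours at 37 degrees C. Viability was read by CellTiter-Glo luminescence. Media-only wells were set as complete cell-killing and DMSO as no toxicity.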
IL1B secr inh – inhibitors of inflammasome signaling (IL-1 beta secretion); THP-1 LPS/ATP IL-1B secretion, AlphaLISA, 16 h; stronger effect = lower value; activity change, % at 57.5 µM; 360,000 tested, 4.7% active; AID 743279; in the data active = activity change below about -50%; inconclusive = mostly about -30% to -49%
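Secreted IL-1B measured by AlphaLISA bead assay after 16 h compound exposure of THP-1 cells; compounds (final up to 57.5 uM) added 1 h before LPS (250 ng/mL) and ATP (1.25 mM) stimulation; lower signal means less secretion.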
DT40 TDP1 no CPT – qHTS for Inhibitors of human tyrosyl-DNA phosphodiesterase 1 (TDP1): qHTS in cells in absence of CPT | 420,000 tested, 15% active | Potency, µM (highest dose often 46.2 µM), hits mostly inhibitors | DT40 Tdp1-/- hTDP1 cells, no CPT, ATP luminescence, 48 h; also: nearly all actives have a fitted effect of over 55% in size
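Compound effects on proliferation are scored in DT40 Tdp1-/-;hTDP1 cells in the absence of CPT. ATP levels (CellTiter-Glo luminescence) are recorded after a ≥48 hr, 37 °C incubation.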
DT40 TDP1 CPT – DT40-hTDP1 cell growth loss with CPT; chicken DT40 Tdp1-/-;hTDP1 cells + 20 nM CPT, ATP luminescence, 48 h; Potency, µM (highest dose often 46.2 µM), usual class: inhibitors; 420,000 tested, 12% active; also: nearly all actives have a fitted effect of over 55% in size
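Chicken DT40 Tdp1-/- cells stably complemented with human TDP1 were seeded at 400 cells/well in medium containing 20 nM camptothecin, exposed to pin-transferred compounds, and grown at 37 °C for at least 48 hr. Viability was read as ATP luminescence.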
Numbers stand for hits; n = inactive; u = inconclusive; x = not tested or not shown; ! = not active in a repeat. Unless noted, calls follow the shape of the dose curve; as a rule, active = well fitted curve in the direction sought with a large enough effect; inconclusive = small, poorly fitted or top-dose-only effect, or another doubt; inactive = no such curve, though single readings can be large; an effect the other way counts as inactive or inconclusive.

SMILES | S-ASM inh | TGFb inhibitor | HepG2 tox | IL1B secr inh | DT40 TDP1 no CPT | DT40 TDP1 CPT
Cc1ccc2c(c1)COc1c3ccc(C(=O)NC(C)C)cc3nn1-2 | n | n | n | n | 10.3µM | u
CCOc1cc(C(=O)NC(C)c2ccncc2)cc(OCC)c1OCC (stereo unspecified) | n | n | n | n | n | n
COc1ccccc1C(=O)N1[C@@H](C(C)C)COc2cc(Br)ccc2S1(=O)=O | n | u | n | n | 16.4µM | u
COc1cccc2cc(C(C)OC(=O)Nc3ccc(C)cc3)oc12 (stereo unspecified) | n | u | n | n | n | n
O=C(/C=C/c1ccccc1[N+](=O)[O-])OCC(=O)N1CCN(c2ccccc2)CC1 | x | n | n | n | u | 21µM
COc1ccc(NC(=O)CCc2nnc3ccc(N4CCN(c5cccc(OC)c5)CC4)nn23)cc1 | n | n | n | n | 15µM | u
O=C(NCc1ccccn1)c1nnc(Cc2ccc(Cl)cc2)o1 | n | n | n | n | n | n
Cc1cccc(C)c1NC(=O)C(c1ccccc1OC(F)(F)F)N1CCC(c2ccccc2)CC1 (stereo unspecified) | x | x | x | n | 16.4µM | u
CCc1nc2c(OCc3ccc(F)cc3)cccn2c1N(C)C(=O)C(C)C | x | n | n | n | u | n
CCOC(=O)c1c(CN2CCCCC2)oc2ccc(OC)cc12 | n | n | n | n | 23.1µM! | u
CCCCc1nc2ccccc2n2c(-c3ccc(OC)cc3)c3c(=O)n(C)c(=O)n(C)c3c12 | x | n | n | x | 18µM | u
O=C1CN(C(=O)Cn2ncc(Cl)c(Cl)c2=O)c2ccccc2N1 | n | n | n | -106 | 8.2µM | 7.3µM
O=c1[nH]c(C2CCN(S(=O)(=O)c3ccc(S(=O)(=O)NC4CC4)cc3)CC2)nc2c1nnn2Cc1cccc(F)c1 | n | u | n | u | u | 16µM
O=C(Nc1cccc2ccccc12)/C(=C/c1cccc([N+](=O)[O-])c1)NC(=O)c1cccs1 | n | n | n | n | u | n
COc1ccc(-c2cc(C(=O)Nc3cccnc3)c3ccccc3n2)cc1OC | x | n | n | n | 23µM | 23µM
CC(=O)N1CCN(C(=S)Nc2ccc(Oc3ccccc3)cc2)CC1 | n | n | n | n | u | n
COc1ccc(-c2cc(-c3ccccc3)nc(SCC(=O)Nc3nccs3)c2C#N)cc1 | n | n | n | n | 8.2µM | u
Nc1cccc(Nc2nc(OC(C(F)(F)F)C(F)(F)F)nc(OC(C(F)(F)F)C(F)(F)F)n2)c1 | u | u | 11µM | -89 | 23µM | 21µM
COc1ccc(-c2ccc(CN3C(C(C)C)C(=O)N(Cc4cn(Cc5ccco5)nn4)CCS3(=O)=O)cc2)cc1 (stereo unspecified) | x | u | n | n | 20.6µM | u
O=C1CCN(CCc2ccccc2)CCN1[C@H](CSc1ccc(Br)cc1)Cc1ccccc1 | n | u | n | n | 15µM | 16µM
CC(=O)N1CCN(C(C(=O)Nc2c(C)cccc2C)c2ccccc2OC(F)(F)F)CC1 (stereo unspecified) | x | x | x | n | n | n
CCc1ccc(-n2nc3cc(C)c(NC(=O)c4ccccc4C)cc3n2)cc1 | x | n | n | x | 8.2µM | u
O=C(CCl)N1CCN(S(=O)(=O)c2ccc3c(c2)OCCCO3)CC1 | n | u | n | -96 | 3.7µM | 5.2µM
Cc1cc(C(F)(F)F)n2nc(-c3cccs3)cc2n1 | n | n | n | n | n | n
CCOc1ccccc1NC(=O)c1cccc2ccccc12 | n | n | n | n | u | u
SMILES | S-ASM inh | TGFb inhibitor | HepG2 tox | IL1B secr inh | DT40 TDP1 no CPT | DT40 TDP1 CPT
CC(C)CCn1c(=O)c2ccccc2n2c(=S)[nH]nc12 | n | n | n | n | u | n
COc1ccc(C(=O)NC2CCN(CC(=O)Nc3c(C)cccc3C)CC2)cc1OC | n | n | n | n | n | n
CC(C)(C)c1ccc(OCC(=O)Nc2ccc(-c3nc4cccnc4o3)cc2)cc1 | n | n | n | n | 9.2µM | u
C=C(C)Cn1c(SCC(=O)Nc2cccc(C)c2)nc2sc3c(c2c1=O)CCCC3 | x | n | n | x | 13µM | 9.2µM
CCN(CC(=O)NC(=O)Nc1ccccc1F)Cc1ccccc1 | x | n | n | n | n | n
COc1ccc(CNCc2ccc(C(=O)O)s2)cc1 | x | u | n | x | n | n
CCN(CC)CCNc1nc(C(F)(F)F)nc2c1nnn2Cc1ccccc1 | n | n | n | -60 | u | n
CCCOc1ccc(Nc2cc(C)nc(C)n2)cc1 | x | n | n | x | u | 23.1µM
Cc1ccc(-n2nc(C(=O)c3ccccc3)n3c(=O)c(Cc4ccccc4)nnc23)cc1 | n | u | n | n | 11.6µM | u
Cc1[nH]nc2c1C(c1ccoc1)C(C#N)=C(N)O2 (stereo unspecified) | n | n | n | u | n | n
C[C@H](CO)N1C[C@H](C)[C@@H](CN(C)Cc2ccc(-c3ccccc3)cc2)Oc2c(NS(=O)(=O)c3cccs3)cccc2C1=O | n | u | n | u | u | 18.4µM
Cc1cc(C)c(S(=O)(=O)N2CCN(c3ccc([N+](=O)[O-])c(-n4nc(C)cc4C)c3)CC2)c(C)c1 | n | n | n | n | 20.6µM | 25.9µM
C=CCn1c(SCC(=O)O)nnc1-c1ccc(C(C)(C)C)cc1 | n | n | n | n | u | n
CCN1CCCC(CO)(Cc2ccccc2)C1 (stereo unspecified) | n | n | n | n | n | n
COc1cc(C(=O)NCC(=O)N/N=C/c2ccccn2)cc(OC)c1OC | n | n | n | n | n | n
CCOC(=O)c1c(-c2ccccc2)oc2ccc(NS(=O)(=O)c3ccccc3)cc12 | x | 16µM | n | x | n | u
COc1ccc(-n2c(SCC(=O)O)nc3sc4c(c3c2=O)CCCC4)cc1 | n | n | n | n | n | n
C[N+]1(CC(=O)c2ccc3ccccc3c2)CCOCC1 | x | n | n | x | n | n
COc1ccc(/C=C/C(=O)N(CCC(N)=O)c2ccccc2)cc1S(=O)(=O)N1CCOCC1 | n | n | n | n | n | u
Cc1cccc(NC(=O)C2CCN(S(=O)(=O)c3cccc4nsnc34)CC2)c1C | x | n | n | x | n | n
COc1ccc(Nc2cc(C)nc(NCc3ccccc3)n2)cc1 | n | 13µM | n | -99 | 4.6µM | 5.2µM
O=C(Cn1nc(-c2ccc(Cl)cc2)c2ccccc2c1=O)Nc1cccc(Br)c1 | x | n | n | x | n | n
COc1cc2c(cc1NC(=O)COc1ccc(Cl)cc1Br)oc1ccccc12 | x | n | n | x | n | n
O=C(c1cnccn1)N1CCC2(CCCN(c3ccccc3)C2)CC1 | x | x | x | x | u | n
